Screening data: PubChem BioAssay, National Center for Advancing Translational Sciences (NCATS)
Only some compounds are listed: those with a hit (about 17% of all), similar ones and a draw of the others.
DT40 TDP1 CPT: growth inhibition of DT40 Tdp1-/-;hTDP1 cells with camptothecin (screen for TDP1 inhibitors) | Potency, µM (doses to about 46.2 µM), for the others: top-dose activity change, negative = growth inhibition, actives largely listed as inhibitors | hit rate 12% among 420,000 | chicken DT40 Tdp1-/-;hTDP1 cells + 20 nM CPT, ATP luminescence, 48 h; further: on the % scale 0 is the no-effect control and ±100 the full control effect; nearly all actives have a fitted effect of over 55% in size
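Chicken DT40 Tdp1-/- cells complemented with human TDP1, 400 cells/well, exposed to compounds plus 20 nM camptothecin for at least 48 h at 37 C; viability read as ATP content by CellTiter-Glo luminescence.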
HT1080NT lethal: kills 2HG-producing HT-1080-NT fibrosarcoma cells; AID 686970; hit rate 1.6% among 360,000; Potency, µM (highest dose often 46.1 µM), without a hit: at the highest dose activity, negative = less viability, hits mostly cytotoxic; HT-1080-NT fibrosarcoma viability, CellTiter-Glo ATP luminescence, 48 h;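 further: NT is the 2HG producing partner of a matched IDH1 knockdown line; 0% = DMSO-treated cells and -100% = media-only wells without cells; nearly all actives have a fitted effect of over 55% in size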
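Compounds were tested in concentration-response format on HT-1080-NT cells for 48 hours at 37 degrees C. Cell viability came from CellTiter-Glo luminescence; curves were classified by r2, response magnitude and activity.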
DT40 TDP1 no CPT: qHTS for Inhibitors of human tyrosyl-DNA phosphodiesterase 1 (TDP1): qHTS in cells in absence of CPT | DT40 Tdp1-/- hTDP1 cells, no CPT, ATP luminescence, 48 h | Potency, µM (highest dose often 46.2 µM), inactives show top-dose activity change, negative = growth inhibition, actives largely listed as inhibitors | AID 686978, 2013 | hit rate 15% among 420,000; further: on the % scale 0 is the no-effect control and ±100 the full control effect; nearly all actives have a fitted effect of over 55% in size
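Readout: luminescence from CellTiter-Glo after 30 min in the dark at RT. Cells: DT40 Tdp1-/- with stable hTDP1, 400/well. Exposure: compounds alone, ≥48 hr, 37 °C.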
TGFb SMAD3 inh: blocks TGF-b signaling. HepG2 CAGA-GFP TGF-b/SMAD3 reporter, GFP fluorescence, 18 h; TGF-beta stimulated, 500 pg/mL final. Potency, µM (top dose mostly 46.1 µM), inactives show at the top dose activity, negative = inhibition, actives largely listed as inhibitors. hit rate 1.2% among 410,000. AID 588855; further: on the % scale 0 is the no-effect control and ±100 the full control effect; nearly all actives have a fitted effect of over 65% in size
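Inhibition of TGF-beta-driven CAGA-GFP reporter expression in HEPG2 cells is measured by cellular GFP fluorescence after 18 h stimulation with 500 pg/mL recombinant TGF-beta in 1% FBS medium at 37 degrees C.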
HT1080 IDH1KD tx: HT-1080 IDH1 knockdown cell toxicity (counter line); hit rate 2% among 360,000; Potency, µM (top dose mostly 46.1 µM), inactives show top-dose activity, negative = toxicity, usual class: cytotoxic; HT-1080 IDH1 knockdown viability, ATP luminescence, 48 h;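 further: 0% = DMSO wells and -100% = cell-free medium wells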
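Assay cells: HT-1080 with IDH1 knockdown, 750 per well, RPMI/5% FBS. Exposure: 48 h at 37 °C following 2 h pre-incubation. Read: CellTiter-Glo luminescence; fitted concentration-response, curve class assigned.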
HepG2 viability: HepG2 cytotoxicity, counter-screen for TGF-b inhibitors. HepG2 CAGA-GFP viability, ATP luminescence, 18 h. Potency, µM (series often up to 46.1 µM), for inactives: at the top dose activity change, negative = cytotoxicity, hits mostly cytotoxic. hit rate 0.76% among 410,000. AID 588856
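CellTiter-Glo luminescence gave cytotoxicity after 18 hours at 37 degrees C. The cells were HepG2 CAGA-GFP in 1% FBS DMEM, stimulated with 500 pg/mL TGF-beta after compound addition. %Activity was normalised to no-cell wells (complete cell-killing) and DMSO (no toxicity), and curves were fitted and classified.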
The depositor's hits bear a star; ? = inconclusive; · = not tested or not shown; ! = not active in a repeat; [ ] = another dose, or the depositor's remark. The call rests on the fitted dose curve; in most records, active means well fitted curve in the direction sought with a large enough effect; inconclusive means small, poorly fitted or top-dose-only effect, or another doubt; inactive means no such curve, though single readings can be large; an effect the other way counts as inactive or inconclusive. Potency means the concentration at half of the fitted maximal effect.

SMILES | DT40 TDP1 CPT | HT1080NT lethal | DT40 TDP1 no CPT | TGFb SMAD3 inh | HT1080 IDH1KD tx | HepG2 viability
CN1CCC(=C2c3ccccc3C=Cc3ccccc32)CC1 | 30µM*! | ? | 27µM*! | 2% | 11% | 0%
CCCCC(Sc1nc(N)c(NC(=O)c2ccco2)c(=O)[nH]1)C(=O)O (stereo not drawn) | -3% | 0% | 13% | 5% | 7% | 0%
Cc1cc(C)n(-c2ccc(C(=O)N3CCN(c4ccccn4)CC3)cc2)n1 | -26% | -3% | -10% | 0% | -1% | 1%
COc1ccc(-c2cc3onc(-c4c(Cl)cccc4Cl)c3c(=O)n2C)cc1 | ? | -3% | ? | ? | -2% | -26%
O=[N+]([O-])c1cccnc1N1CCC(c2cc(-c3ccc(Cl)cc3)n[nH]2)CC1 | 21µM* | -1% | 21µM* | ? | -18% | 36%
N#Cc1nc(COc2ccc(F)cc2)oc1NCCCn1ccnc1 | -25% | -3% | ? | -2% | -14% | -30%
O=C(Nc1ccc2nc(-c3ccc4nc[nH]c4c3)[nH]c2c1)c1cccs1 | -25% | -20% | ? | 2% | -27% | -41%
Cn1cc(S(=O)(=O)c2ccc(Cl)cc2)c(=O)c2cc(F)c(N3CCCC3)cc21 | 21µM* | · | 16µM* | 0% | · | 11%
CS(=O)(=O)c1ccc(Sc2nc3ccccc3s2)c([N+](=O)[O-])c1 | 10µM* | -10% | 13µM* | ? | 21µM* | -39%
CCC1(C)Cc2ccccc2-c2nc3n(c(=O)c21)CCS3 (stereo not drawn) | ? | 2% | 8.2µM* | ? | 4% | 8%
Oc1ccc(Cl)cc1CN1CCOc2c(O)cc(-c3nc4ccccc4s3)cc2C1 | -14%[9.04 µM] | · | ? | · | · | ·
Cc1ccc2oc(-c3ccc(Cl)c(NC(=O)c4ccc(-c5ccccc5[N+](=O)[O-])o4)c3)nc2c1 | -13% | · | -19% | -10% | · | -13%
CC(C)c1ccc(NC(=O)Nc2nc(CN)cs2)cc1 | ? | -16% | ? | ? | -24% | -71%
Cc1cc(/C=C2\SC(=S)NC2=O)c(C)[nH]1 | -3% | 0% | -2% | -2% | -19% | -4%
CCOc1cc(/C=N/NC(N)=O)cc(Br)c1OCc1ccccc1F | -27% | 3% | ? | -10% | 0% | -1%
O=C(CSc1nc2ccccc2c(=O)[nH]1)Nc1ccccc1C(F)(F)F | ? | -5% | ? | -30% | -7% | -78%
COc1ccccc1CNC(=O)C(CC(C)C)N1Cc2ccccc2C1=O (stereo not drawn) | 9.2µM* | · | 21µM* | -1% | · | -22%
COCCn1c(CN2CCN(c3cccc(Cl)c3)CC2)nc2c1c(=O)n(C)c(=O)n2C | 8.2µM* | -4% | 13µM* | -38% | -5% | -38%
COC(=O)C1CCN(C(=O)COC(=O)c2ccc(OC)c(S(=O)(=O)N3CCCc4ccccc43)c2)CC1 | -18% | 3% | 0.41µM* | -10% | -2% | -11%
COc1ccc(NC(=O)CN2CCN(c3ccccn3)CC2)cc1Cl | 2% | 7% | 3% | 2% | 8% | -16%
CCOC(=O)CSC1=C(C#N)C(=O)NC(c2ccc(OC)c(OC)c2)S1 (stereo not drawn) | 16µM* | 6% | 12µM* | 13% | 8% | -6%
CCOC(=O)c1c(CSC(=N)N)n(C)c2cc(Br)c(OC(C)=O)cc12 | 16µM* | ? | 16µM* | -25% | ? | 35%
O=C(Cc1ccc(S(=O)(=O)N2CCOCC2)s1)Nc1cc(C(F)(F)F)ccc1N1CCCC1 | ? | -2% | 21µM* | -29% | -10% | -13%
C=CCOc1ccc(CN(C)c2ccc(S(=O)(=O)N3CCN(C)CC3)cc2[N+](=O)[O-])cc1 | ? | -10% | ? | 0% | -10% | -28%
COc1cc(-c2nnc(-c3cc(OC)c(OC)c(OC)c3)o2)cc(OC)c1OC | 1.8µM* | 4% | 2.1µM* | 10% | -12%[9.24 µM] | 12%
SMILES | DT40 TDP1 CPT | HT1080NT lethal | DT40 TDP1 no CPT | TGFb SMAD3 inh | HT1080 IDH1KD tx | HepG2 viability
CCCCC(=O)NC(c1ccc(N(C)C)cc1)c1ccc2cccnc2c1O (stereo not drawn) | 1µM* | ? | 0.73µM* | ? | ? | -62%
CCC(C(=O)NCCc1ccc(OC)c(OC)c1OC)n1nc(C)c2sc3ccccc3c2c1=O (stereo not drawn) | 9.2µM* | · | 12µM* | -26% | · | -14%
C/C(=N\NC(=O)c1cccs1)C(C)(C)C | -11% | 20% | -8% | 3% | 19% | -3%
Cc1ccc2c(c1)NC(c1cccs1)C1=C(CC(C)(C)CC1=O)N2 (stereo not drawn) | -1% | 12% | -3% | ? | -1% | -17%
Cc1cc(=O)oc2cc(OCC(=O)NC3(C#N)CCCCC3)c(Cl)cc12 | -7% | 9% | ? | 2% | 15% | -3%
C[C@@H]1CN([C@@H](C)CO)C(=O)CCCn2cc(nn2)CO[C@H]1CN(C)S(=O)(=O)c1cccc(C#N)c1 | 10% | 14% | 11% | 8% | 6% | 2%
COc1ccc(NC(=O)c2cc(-c3cc(Cl)ccc3C)n[nH]2)c(OC)c1 | ? | ? | ? | -6% | ? | -6%
CCc1cccc(C)c1NC(=O)CN1CCN(S(=O)(=O)c2ccc(C(C)(C)C)cc2)CC1 | -42% | ? | 23µM* | ? | -17% | 0%
COc1ccc(CNc2nc(-c3ccccc3OC)nc3ccccc23)c(OC)c1 | 23µM* | · | 9.2µM* | · | · | ·
COc1ccc2c(O)c(-c3c(C)cc(C)cc3C)c(=O)[nH]c2c1 | 1% | 21% | ? | -3% | 3% | -33%
CCOC(=O)c1sc(NC(=O)c2cccc(S(=O)(=O)N(CC)CC)c2)cc1C | 2.6µM* | ? | 4.6µM* | 16% | ? | -11%
CC(OC(=O)[C@@H](NC(=O)OCc1ccccc1)C(C)C)C(=O)Nc1ccc(N2CCOCC2)cc1 (stereo partly drawn) | 21µM* | -2% | ? | 13% | -1% | 9%
C[C@@H]1O[C@H](C2CCCC2)Cc2[nH]c(=S)[nH]c(=O)c21 | -24% | -1% | -19% | · | 0% | ·
CN(C)c1ccc(CCc2ccnc3ccccc23)cc1 | 13µM* | · | 14µM* | 0% | · | -32%
